Source: PubChem BioAssay AID1159580 (chemical genetic matrix, 2015)
Values joined by “and” are separate entries in the source; they are usually repeats but may differ in a detail not shown here. Equal values may be shown once. Hit rate of the full screen: of about 5,500 compounds, about 2,000 (36%) were called active. Another 18% or so got no clear call; they are omitted. No stated cut-off is given here; in the data, active means normalized growth mostly below about 0.91 (no sharp cut-off); inconclusive means no clear call, values can overlap the other calls; inactive means mostly above about 0.92. The list shows a part of the results.

Test: chemical genetic growth profiling, strain panel (AID 1159580);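 further: tested at 20 µM; growth read once vehicle control cultures reached saturation at 30 °C; 1 = growth at the plate median or of vehicle wells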
Details: S. cerevisiae deletion strains, growth OD

Measured: normalized growth

N[C@@H](Cc1ccc(O)c(O)c1)C(=O)O
inactive: locus YAL013W, strain DEP1, stronger effect = lower value 0.999 | locus YAL021C, strain ccr4, stronger effect = lower value 1 | locus YAL026C, strain drs2, stronger effect = lower value 0.989 | locus YAL030W, strain snc1, stronger effect = lower value 1 | locus YBL061C, strain skt5, stronger effect = lower value 1.01 | locus YBR009C, strain hhf1, stronger effect = lower value 0.982 | locus YBR021W, strain FUR4, stronger effect = lower value 1.14 | locus YBR023C, strain chs3, stronger effect = lower value 1 | locus YBR171W, strain sec66, stronger effect = lower value 0.997 | locus YBR229C, strain ROT2, stronger effect = lower value 1.01 | locus YBR231C, strain swc5, stronger effect = lower value 1 | locus YBR279W, strain paf1, stronger effect = lower value 1 | locus YCL011C, strain gbp2, stronger effect = lower value 1 | locus YCL016C, strain dcc1, stronger effect = lower value 0.997 | locus YCL029C, strain bik1, stronger effect = lower value 0.998 | locus YCL061C, strain MRC1, stronger effect = lower value 0.998 | locus YCL069W, strain vba3, stronger effect = lower value 1 | locus YCR088W, strain abp1, stronger effect = lower value 0.999 | locus YDL005C, strain med2, stronger effect = lower value 0.994 | locus YDL035C, strain GPR1, stronger effect = lower value 0.976 | locus YDL040C, strain nat1, stronger effect = lower value 0.998 | locus YDL074C, strain BRE1, stronger effect = lower value 0.969 | locus YDL101C, strain DUN1, stronger effect = lower value 0.993 | locus YDL134C, strain PPH21, stronger effect = lower value 0.997 | locus YDL185W, strain tfp1, stronger effect = lower value 0.955 | locus YDL192W, strain arf1, stronger effect = lower value 0.991 | locus YDR001C, strain nth1, stronger effect = lower value 1 | locus YDR069C, strain doa4, stronger effect = lower value 1 | locus YDR101C, strain arx1, stronger effect = lower value 1 | locus YDR137W, strain rgp1, stronger effect = lower value 1.01 | locus YDR150W, strain NUM1, stronger effect = lower value 0.947 | locus YDR159W, strain sac3, stronger effect = lower value 0.995 | locus YDR162C, strain NBP2, stronger effect = lower value 0.968 | locus YDR195W, strain ref2 0.962 | locus YDR297W, strain sur2, stronger effect = lower value 1.01 | locus YDR318W, strain mcm21, stronger effect = lower value 0.987 | locus YDR334W, strain swr1, stronger effect = lower value 1 | locus YDR335W, strain msn5, stronger effect = lower value 0.997 | locus YDR388W, stronger effect = lower value 1.01 | locus YDR392W, strain spt3, stronger effect = lower value 0.885 | locus YDR502C, strain sam2, stronger effect = lower value 0.999 | locus YEL003W, strain gim4, stronger effect = lower value 0.999 | locus YEL037C, strain rad23, stronger effect = lower value 1 | locus YEL061C, strain CIN8 (second series), stronger effect = lower value 0.999 | locus YEL061C, strain CIN8, stronger effect = lower value 0.998 | locus YER015W, strain faa2, stronger effect = lower value 1.01 | locus YER016W, strain bim1, stronger effect = lower value 0.995 | locus YER110C, stronger effect = lower value 0.993 | locus YER111C, strain swi4, stronger effect = lower value 0.995 | locus YER155C, strain BEM2 (second series), stronger effect = lower value 0.988 | locus YER155C, strain BEM2, stronger effect = lower value 1.02 | locus YER167W, strain BCK2, stronger effect = lower value 0.989 | locus YFR010W, strain ubp6, stronger effect = lower value 0.999 | locus YGL078C, strain dbp3, stronger effect = lower value 0.986 | locus YGL086W, strain mad1, stronger effect = lower value 0.98 | locus YGL167C, strain pmr1, stronger effect = lower value 0.994 | locus YGL173C, strain kem1, stronger effect = lower value 1 | locus YGL227W, strain vid30, stronger effect = lower value 0.986 | locus YGL240W, strain doc1, stronger effect = lower value 0.986 | locus YGL248W, strain PDE1, stronger effect = lower value 0.989 | locus YGL253W, strain hxk2, stronger effect = lower value 1 | locus YGR078C, strain PAC10, stronger effect = lower value 0.932 | locus YGR135W, strain pre9, stronger effect = lower value 0.996 | locus YGR229C, strain SMI1, stronger effect = lower value 0.928 | locus YGR252W, strain gcn5, stronger effect = lower value 1.03 | locus YHR013C, strain ard1, stronger effect = lower value 0.943 | locus YHR027C, strain rpn1, stronger effect = lower value 1.01 | locus YHR030C, strain SLT2, stronger effect = lower value 0.997 and 0.962 | locus YHR079C, strain IRE1 (second series), stronger effect = lower value 0.995 | locus YHR079C, strain IRE1, stronger effect = lower value 0.951 | locus YHR094C, strain hxt1, stronger effect = lower value 0.988 | locus YHR129C, strain ARP1, stronger effect = lower value 0.991 | locus YHR142W, strain chs7, stronger effect = lower value 1.01 | locus YHR200W, strain rpn10, stronger effect = lower value 0.992 | locus YIL066C, strain RNR3, stronger effect = lower value 0.928 | locus YIL073C, strain SPO22, stronger effect = lower value 0.866 | locus YIL125W, strain kgd1, stronger effect = lower value 0.984 | locus YIR030C, strain dcg1, stronger effect = lower value 1 | locus YJL092W, strain hpr5, stronger effect = lower value 0.991 | locus YJL095W, strain BCK1 (second series), stronger effect = lower value 1 | locus YJL095W, strain BCK1, stronger effect = lower value 1.01 and 0.968 | locus YJL115W, strain asf1, stronger effect = lower value 1 | locus YJL129C, strain trk1, stronger effect = lower value 1 | locus YJL134W, strain LCB3, stronger effect = lower value 0.99 | locus YJL154C, strain vps35, stronger effect = lower value 1 | locus YJL164C, strain tpk1, stronger effect = lower value 1 | locus YJL166W, strain qcr8, stronger effect = lower value 0.997 | locus YJL168C, strain set2, stronger effect = lower value 1.01 | locus YJL187C, strain SWE1 (second series), stronger effect = lower value 0.984 | locus YJL187C, strain SWE1, stronger effect = lower value 1 | locus YJR043C, strain POL32, stronger effect = lower value 0.996 | locus YJR066W, strain TOR1, stronger effect = lower value 0.928
